We go through 21 compounds from PubChem BioAssay (NCATS).

Structures are written as SMILES. Inconclusive results are not listed. Unmarked numbers belong to inactive results. Activity calls are given as the source filed them. Calls come from the whole dose curve; as a rule, active = well fitted inhibition curve with a large enough effect; inconclusive = small, poorly fitted or top-dose-only effect; inactive = flat fitted curve, though single readings scatter.

Experiment [1] can be described thus: qHTS profiling for inhibitors of Plasmodium falciparum proliferation (AID 504749).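 For activity, negative = inhibition: 0% = DMSO vehicle and full inhibition = artemisinin control.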 For all read-outs here: nearly all actives have a fitted effect of over 60% in size. As to conditions: P. falciparum in erythrocytes, SYBR Green DNA, 72 h; for activity, negative = inhibition: at 28.7 µM (top of the series). An outline of the steps:
(§1)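 P. falciparum-infected erythrocytes (0.3% parasitemia, 2.5% hematocrit final) were exposed to compounds for 72 h at 37 C in 5% CO2, then lysed with SYBR Green buffer overnight at room temperature; parasite DNA fluorescence was normalized to artemisinin and DMSO controls.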
Background: In qHTS, concentration-response curves come from the screen itself.

A further experiment has as its system 7G8. The description is as above. As to conditions: P. falciparum in erythrocytes, SYBR Green DNA, 72 h; series mostly up to 28.7 µM. An outline of the steps:
as §1

For another experiment, the system named is AA1029. Described as above. The conditions noted are these: P. falciparum in erythrocytes, SYBR Green DNA, 72 h; series mostly up to 28.7 µM. An outline of the steps: as §1
The subject of the next experiment is AS120. The experiment is described as above. The conditions noted are these: P. falciparum in erythrocytes, SYBR Green DNA, 72 h; series mostly up to 28.7 µM. Put shortly: as §1
A further experiment concerns ATS189. Described as above. As to conditions: P. falciparum in erythrocytes, SYBR Green DNA, 72 h; series mostly up to 28.7 µM. Put shortly: as §1
For a further experiment, the system named is ATS95. Described as above. As to conditions: P. falciparum in erythrocytes, SYBR Green DNA, 72 h; series mostly up to 28.7 µM. An outline of the steps: as §1
The test system of another experiment is C2A. Described as above. As to conditions: P. falciparum in erythrocytes, SYBR Green DNA, 72 h; series mostly up to 28.7 µM. Put shortly: as §1
The next experiment relates to 3D7. Described as above. As to conditions: P. falciparum in erythrocytes, SYBR Green DNA, 72 h; series mostly up to 28.7 µM. An outline of the steps:
as §1
Potency is the fitted concentration of half-maximal effect.

For `CN1C[C@H](CNC(=O)OCc2ccccc2)C[C@@H]2c3cccc4c3c(cn4C)C[C@H]21`, the Potency in experiment [1] (parasite line A) is 7.08 µM (active); in the experiment on 7G8, 5.01 µM (active); in the experiment with AA1029 it was 6.31 µM (active); in the experiment with AS120, 10 µM (active); with ATS189, 10 µM (active); in the experiment with ATS95 it was 11.2 µM (active). Moreover, in the experiment on C2A, the Potency is 8.91 µM (active).
In the case of `Oc1ccc(Cl)cc1Cc1ccccc1`, the activity, negative = inhibition in experiment [1] (parasite line A) was -17.6%. The Potency with 7G8 is 2 µM (active); with AS120, 8.91 µM (active). Further, the Potency result in the experiment with C2A was “inactive”.
As to `CC(C)(C)CC(C)(C)c1ccc(O)cc1`, in experiment [1] (parasite line A), the activity, negative = inhibition was -18.1%. In addition, the Potency result with 3D7, in the experiment on AA1029, with ATS189, with ATS95 and in the experiment with C2A was “inactive” in each case. The Potency with 7G8 was 12.6 µM (active).
On to `CCCC1CCCCN1` (configuration not stated), for which the activity, negative = inhibition is 5.52% in experiment [1] (parasite line A) and 3.92% in experiment [1] (parasite line B). Moreover, the Potency result in the experiment with 3D7, in the experiment on 7G8, with AA1029, in the experiment with AS120, with ATS189 and with ATS95 was “inactive” each time. The Potency entry in the experiment on C2A is “inactive”.
As to `c1ccc2c(c1)OCC(C1=NCCN1)O2` (configuration not stated), the activity, negative = inhibition in experiment [1] (parasite line A) is -17.7%; in experiment [1] (parasite line B), -17.9%. In addition, the Potency entry with AA1029, with AS120, in the experiment with ATS189, in the experiment with ATS95 and with C2A was “inactive” in each case.
Regarding `Oc1ccccc1-c1ccccc1`, the activity, negative = inhibition was -2.25% in experiment [1] (parasite line A) and -2.09% in experiment [1] (parasite line B). In addition, the Potency result with 3D7, in the experiment with 7G8, with AA1029, with AS120, in the experiment on ATS189 and in the experiment with ATS95 was “inactive” in each case. Also, in the experiment on C2A, the Potency result was “inactive”.
For `CCN(CC)CCOC(=O)C(O)(c1ccccc1)c1ccccc1`, the activity, negative = inhibition in experiment [1] (parasite line A) was 9.85%; in experiment [1] (parasite line B), -20.6%. In addition, the Potency result with 3D7, in the experiment with 7G8, with AA1029, with AS120, in the experiment on ATS189 and in the experiment on ATS95 was “inactive” each time. Further, the Potency entry with C2A was “inactive”.
As for `Clc1cccc(N2CCNCC2)c1`, the activity, negative = inhibition is 9.32% in experiment [1] (parasite line A) and 8.49% in experiment [1] (parasite line B). The Potency result in the experiment on 3D7, with AA1029, with AS120, with ATS189, with ATS95 and in the experiment on C2A was “inactive” each time.
In the case of `C[C@]12C/C(=C/O)C(=O)C[C@@H]1CC[C@@H]1[C@@H]2CC[C@@]2(C)[C@H]1CC[C@]2(C)O`, the activity, negative = inhibition in experiment [1] (parasite line A) is -16.2%. Further, the Potency entry with 3D7, in the experiment on AA1029, in the experiment with AS120, in the experiment with ATS189, in the experiment on ATS95 and in the experiment on C2A was “inactive” each time.
For `C=C1CC[C@@]2(O)[C@H]3Cc4ccc(O)c5c4[C@@]2(CCN3CC2CC2)[C@H]1O5`, the activity, negative = inhibition in experiment [1] (parasite line A) was 9.27%; in experiment [1] (parasite line B), 12.8%. For the same compound, the Potency result with 3D7, with 7G8, with AA1029, in the experiment on AS120, with ATS189 and in the experiment on ATS95 was “inactive” in each case. Further, the Potency result in the experiment with C2A is “inactive”.
For `Cc1ncc(CNC(=O)N(CCCl)N=O)c(N)n1`, the activity, negative = inhibition in experiment [1] (parasite line A) was 6.89%; in experiment [1] (parasite line B) it was 3.28%. Moreover, the Potency result in the experiment with 3D7, with 7G8, with AA1029, in the experiment on AS120, in the experiment with ATS189 and with ATS95 was “inactive” in each case. Further, the Potency result in the experiment on C2A is “inactive”.
For the compound `C#CCOC(C(=O)OCCN(C)C)(c1ccccc1)c1ccccc1`, the activity, negative = inhibition in experiment [1] (parasite line A) is -0.224%; in experiment [1] (parasite line B) it was 7.7%. Also, the Potency entry in the experiment with 3D7, in the experiment with AS120, with ATS189, in the experiment with ATS95 and in the experiment on C2A was “inactive” each time. Also, the Potency in the experiment on 7G8 is 10 µM (active).
With `CC[C@@H](CO)NC(=O)[C@@H]1C=C2c3cccc4[nH]cc(c34)C[C@H]2N(C)C1`, the activity, negative = inhibition in experiment [1] (parasite line A) was 17.2%; in experiment [1] (parasite line B) it was 1.58%. The Potency result in the experiment with 3D7, in the experiment with AA1029, with AS120, with ATS189, with ATS95 and with C2A was “inactive” in each case.
As for `NCCc1cc(O)c(O)cc1O`, the activity, negative = inhibition in experiment [1] (parasite line A) was 7.16%; in experiment [1] (parasite line B), 11.4%. Also, the Potency result in the experiment with 3D7, in the experiment with 7G8, in the experiment with AA1029, in the experiment with AS120, in the experiment on ATS189 and in the experiment on ATS95 was “inactive” throughout. Besides, the Potency entry in the experiment on C2A is “inactive”.
As to `CCC1(C2=NCCN2)Cc2ccccc2O1` (configuration not stated), the activity, negative = inhibition in experiment [1] (parasite line A) is 5.76%; in experiment [1] (parasite line B) it was 6.35%. Also, the Potency entry in the experiment with 3D7 is “inactive”. In addition, the figures for the Potency in the experiment on AA1029, in the experiment on ATS189 and in the experiment with ATS95 were 11.2 µM (active), 7.94 µM (active) and 8.91 µM (active), respectively.
With `CN1CCN(C(=O)O[C@H]2c3nccnc3C(=O)N2c2ccc(Cl)cn2)CC1`, the activity, negative = inhibition was -9.31% in experiment [1] (parasite line A) and -0.974% in experiment [1] (parasite line B). Further, the Potency result with 3D7, with 7G8, with AA1029, with AS120, in the experiment with ATS189 and in the experiment on ATS95 was “inactive” each time. Besides, the Potency result in the experiment on C2A is “inactive”.
With `Clc1ccc(COC(Cn2ccnc2)c2ccc(Cl)cc2Cl)cc1` (configuration not stated), the Potency in experiment [1] (parasite line A) is 3.55 µM (active); in experiment [1] (parasite line B), 2.51 µM (active); in the experiment on 3D7, 3.16 µM (active); in the experiment on 7G8, 0.398 µM (active); in the experiment on AA1029 it was 4.47 µM (active); in the experiment with AS120, 1 µM (active). Also, the Potency was 3.16 µM (active) with ATS189, 3.98 µM (active) in the experiment with ATS95 and 11.2 µM (active) in the experiment with C2A.
In the case of `CC(C)(C)NCC(O)c1cc(Cl)c(N)c(Cl)c1` (configuration not stated), the activity, negative = inhibition in experiment [1] (parasite line A) is -4.99%. In addition, the Potency entry in the experiment with 3D7 and in the experiment with C2A was “inactive” in each case. Besides, in the experiment with 7G8, the Potency is 7.94 µM (active).
Take `Cc1ccc(S(=O)(=O)N[C@@H](CCCCN)C(=O)CCl)cc1`: the Potency was 7.08 µM (active) in experiment [1] (parasite line A); 8.91 µM (active) in the experiment with 7G8; 10 µM (active) with AA1029; 11.2 µM (active) with AS120; 11.2 µM (active) in the experiment on C2A.
Regarding `CCN(CC)CCN1C(=O)CN=C(c2ccccc2F)c2cc(Cl)ccc21`, the activity, negative = inhibition is -1.62% in experiment [1] (parasite line A) and -4.36% in experiment [1] (parasite line B). Besides, the Potency entry with 3D7, in the experiment with AS120 and in the experiment on C2A was “inactive” in each case.
`CN(C)CCc1ccc(O)cc1`: the results for the activity, negative = inhibition in experiment [1] (parasite line A) and in experiment [1] (parasite line B) were -8.4% and 2.47%, respectively. Also, the Potency entry with 3D7, in the experiment with 7G8, in the experiment on AA1029, in the experiment with AS120, with ATS189 and in the experiment with ATS95 was “inactive” throughout. Further, the Potency result in the experiment on C2A is “inactive”.
